Where a name gives a salt, the structure may show the parent alone.
Assays:
[1] = system: Staphylococcus aureus MW2 delta-mecA (mecA-); assay: normalized GFP fluorescence (growth of mecA- strain) (fraction of control range); higher = more growth of mecA- strain; details: compound concentration: 150 uM; cefoxitin: subinhibitory; fluorescent label: GFP
Method in brief: (§1)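 Single-replicate 1536-well plates carried 150 μM compound (1.5% DMSO), onto which 5 µL/well of a 1:1 mix of pre-induced S. aureus MW2 cells was dispensed: gene-carrying cells tagged with DsRed and deletion cells tagged with GFP, in LB with a subinhibitory antibiotic dose set daily. Incubation ran 20 h at 37 °C, 90% humidity, unshaken, followed by DsRed (540/590) and GFP (485/520) reads. Per-plate scaling of each channel used single-strain control medians, and plates with high untreated ratios and rows with DsRed/GFP >10 were excluded.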

[2] = system: Staphylococcus aureus MW2 (mecA+); assay: normalized DsRed fluorescence (growth of mecA+ strain) (fraction of control range); higher = more growth of mecA+ strain; details: compound concentration: 150 uM; cefoxitin: subinhibitory; fluorescent label: DsRed
Method in brief: as §1

| SMILES | normalized GFP fluorescence [1] | normalized DsRed fluorescence [2] |
| --- | --- | --- |
| CC#CCn1c(N2CCC[C@@H](N)C2)nc2c1c(=O)n(Cc1nc(C)c3ccccc3n1)c(=O)n2C | 0.315 | 0.667 |
| CCCSc1ccc2[nH]c(NC(=O)OC)nc2c1 | 0.251 | 0.742 |
| NC(N)=Nc1nc(CSCC/C(N)=N/S(N)(=O)=O)cs1 | 0.53 | 0.755 |
| NS(=O)(=O)c1cc2c(cc1Cl)N=CNS2(=O)=O | 0.373 | 0.683 |
| O=C(O)CCC(=O)Nc1ccc(S(=O)(=O)Nc2nccs2)cc1 | 0.332 | 1.01 |
| CC(=O)OCC(=O)[C@@]1(OC(C)=O)[C@@H](C)C[C@H]2[C@@H]3C[C@H](F)C4=CC(=O)C=C[C@]4(C)[C@@]3(F)[C@@H](O)C[C@@]21C | 0.256 | 1.11 |
| CN(C)C(=O)COC(=O)Cc1ccc(OC(=O)c2ccc(NC(=N)N)cc2)cc1 [Camostat Mesilate (FOY-305)] | 0.0607 | 0.818 |
| CCN(CC)C(=O)C1(c2ccccc2)CC1CN (stereo unspecified) | 0.155 | 0.617 |
| COc1cc2c3cc1Oc1cc(ccc1O)C[C@@H]1c4c(cc(OC)c(O)c4Oc4ccc(cc4)C[C@@H]3N(C)CC2)CC[N+]1(C)C | 0.357 | 0.607 |
| C[n+]1ccccc1/C=N/O | 0.332 | 0.9 |
| NC(=O)N/N=C/c1ccc([N+](=O)[O-])o1 [Nitrofurazone (Nitrofural)] | 0.0137 | 0.0574 |
| Cc1[nH]c(=O)c(C#N)cc1-c1ccncc1 | 0.476 | 0.797 |
| Clc1ccc(COC(Cn2ccnc2)c2ccc(Cl)cc2Cl)cc1 (stereo unspecified) [Econazole nitrate (Spectazole)] | -0.00195 | 0.01 |
| CNC(=O)CN(CCN(CCN(CC(=O)O)CC(=O)NC)CC(=O)O)CC(=O)O.O.[Gd] [Gadodiamide (Omniscan)] | 0.443 | 0.566 |
| CC(C)[N+]1(C)[C@@H]2CC[C@H]1C[C@@H](OC(=O)C(CO)c1ccccc1)C2 (stereo partly specified) | 0.206 | 0.856 |
| NNCCc1ccccc1 | 0.153 | 0.707 |
| CC/C(=C(/CC)c1ccc(O)cc1)c1ccc(O)cc1 | 0.0115 | 0.065 |
| CCCN[C@H]1CCc2nc(N)sc2C1 [Pramipexole dihydrochloride monohydrate] | 0.713 | 0.597 |
| CN1CCc2cccc3c2[C@H]1Cc1ccc(O)c(O)c1-3 | 0.463 | 0.543 |

| SMILES | normalized GFP fluorescence [1] | normalized DsRed fluorescence [2] |
| --- | --- | --- |
| COc1cc(C(=O)NCc2ccc(OCCN(C)C)cc2)cc(OC)c1OC | 0.326 | 0.862 |
| NS(=O)(=O)c1cc2c(cc1C(F)(F)F)NCNS2(=O)=O | 0.22 | 0.753 |
| CCN1CCCC(OC(=O)C(c2ccccc2)c2ccccc2)C1 (stereo unspecified) | 0.427 | 0.501 |
| Cc1nccn1CC1CCc2c(c3ccccc3n2C)C1=O (stereo unspecified) | 0.319 | 0.626 |
| CN1CCC(=C2c3ccccc3CC(=O)c3sccc32)CC1 [Ketotifen fumarate (Zaditor)] | 0.402 | 0.799 |
| Nc1nc(NC2CC2)c2ncn([C@H]3C=C[C@@H](CO)C3)c2n1 | 0.288 | 0.69 |
| CN1C(=O)OC(C)(C)C1=O | 0.0459 | 1.31 |
| Cc1[nH]c2ccccc2c1CCNCc1ccc(/C=C/C(=O)NO)cc1 [Panobinostat] | 0.228 | 1.43 |
| CC(C)NCC(O)COc1ccc(CC(N)=O)cc1 (stereo unspecified) | 0.323 | 0.749 |
| CC(C(=O)O)c1ccc(N2Cc3ccccc3C2=O)cc1 (stereo unspecified) | 0.227 | 0.501 |
| CC(=O)O[C@@]12CO[C@@H]1C[C@H](O)[C@@]1(C)C(=O)[C@H](O)C3=C(C)[C@@H](OC(=O)[C@H](O)[C@@H](NC(=O)OC(C)(C)C)c4ccccc4)C[C@@](O)([C@@H](OC(=O)c4ccccc4)[C@H]21)C3(C)C [Docetaxel (Taxotere)] | 0.11 | 0.768 |
| O=C(OCc1ccccc1)c1ccccc1 | 0.269 | 0.596 |
| O=C([O-])C(O)[C@H](O)[C@@H](O)[C@H](O)[C@H](O)CO.O=C([O-])C(O)[C@H](O)[C@@H](O)[C@H](O)[C@H](O)CO.[Ca+2] (stereo partly specified) | 0.35 | 0.718 |
| NC(=O)N1c2ccccc2C=Cc2ccccc21 | 0.497 | 0.792 |
| Cc1nc(C)c(Cl)c(O)c1Cl | 0.341 | 0.741 |
| CC(=O)OCC(=O)[C@@]1(O)CC[C@H]2[C@@H]3CCC4=CC(=O)CC[C@]4(C)[C@H]3C(=O)C[C@@]21C | 0.843 | 0.634 |
| O=C1O[C@H]([C@@H](O)CO)C(O)=C1O | 0.78 | 0.485 |
| CN(C/C=C/c1ccccc1)Cc1cccc2ccccc12 | 0.0944 | 1.02 |
| CCN1CCCC1CNC(=O)c1cc(S(N)(=O)=O)ccc1OC (stereo unspecified) | 0.362 | 0.764 |

— the supplement of paper PMC7695840
